PubChem BioAssay (NCATS)
Records with an inconclusive call do not appear. Activity calls are given as the source filed them. The call rests on the fitted dose curve; in most records, active means well fitted cell-killing curve with a large enough effect; inconclusive means small, poorly fitted or top-dose-only effect, or effect the other way; inactive means no such curve, though single readings can be large or run the other way.

Assay: Quantitative High-Throughput drug screen in 47 multiple myeloma cell lines against the NCATS MIPE library collection: Delta47_JCRB cell viability assay (AID 1918925; further: nearly all actives have a fitted effect of over 45% in size)
Conditions: Delta47 myeloma viability, CellTiter-Glo ATP, 48 h; series mostly up to 45.8 µM
In short: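 CellTiter-Glo luminescence (ATP) after 48 h compound exposure, 37C/5% CO2; 500 cells/well; MIPE 4.0 approved/investigational drugs pinned in; DMSO = 100%, media only = 0% viability.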
Potency means the concentration at half of the fitted maximal effect.

Compound | Potency
Cc1[nH]c(=O)c(C#N)cc1-c1ccc2nccn2c1 | inactive
Cc1cn[nH]c1 | 0.296 µM (active)
NC[C@H](O)c1ccc(O)c(O)c1 | inactive
CN1CCN(CCCN2c3ccccc3Sc3ccc(C(F)(F)F)cc32)CC1 | 4.69 µM (active)
Cc1cccc(-c2[nH]c(C(C)(C)C)nc2-c2ccc3nccnc3c2)n1 | 3.32 µM (active)
CC(C)C[C@H](NC(=O)[C@@H](O)[C@H](N)Cc1ccccc1)C(=O)O | 20.9 µM (active)
Nc1nc2ccc(OC(F)(F)F)cc2s1 | 13.2 µM (active)
Cc1cnc(NC(=O)C2=C(O)c3ccccc3S(=O)(=O)N2C)s1 | inactive
Cc1[nH]c(=O)c(C#N)cc1-c1ccncc1 | 7.43 µM (active)
Oc1ccc(C2CNCCc3c2cc(O)c(O)c3Cl)cc1 (configuration not stated) | inactive
CC(C[N+](C)(C)C)OC(N)=O (configuration not stated) | inactive
NC(N)=NC(=O)c1nc(Cl)c(N)nc1N | 8.33 µM (active)
